Data from the supplement of paper PMC6555819.

How the values were obtained:
Experiment in all cases: PBM binding z-score (relative to random genomic background probes); higher = stronger binding; sequences stand for … in GC…GCGATTGACAGCGTAGAATGAAGG
[1] = test system: FXR:RXRa (NR concentration 270 nM, RXRa partner concentration 90 nM)
How it was run: (§1)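 Binding buffer was PBS pH 7.4 with 2% milk, 0.02% Triton X-100, 1 mM DTT, 0.2 mg/mL BSA and 0.4 mg/ml salmon testes DNA. In it, ligand-free nuclear receptor dimers were incubated 1 h on custom Agilent 4×180K protein-binding microarrays carrying double-stranded probes. Antibodies against each partner (one per run) detected binding, and z-scores were calculated against random background probes after regression normalization of scanned fluorescence.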

[2] = test system: LXRa:RXRa (NR concentration 270 nM, RXRa partner concentration 90 nM)
How it was run: as §1

[3] = test system: LXRa homodimer (NR concentration 270 nM)
How it was run: as §1

[4] = test system: LXRb:RXRa (NR concentration 270 nM, RXRa partner concentration 90 nM)
How it was run: as §1

[5] = test system: LXRb homodimer (NR concentration 270 nM)
How it was run: as §1

[6] = test system: PPARa:RXRa (NR concentration 270 nM, RXRa partner concentration 90 nM)
How it was run: as §1

[7] = test system: PPARg:RXRa (NR concentration 180 nM, RXRa partner concentration 90 nM)
How it was run: as §1

[8] = test system: PPARg:RXRa 270nM:90nM, anti-RXR (NR concentration 270 nM, RXRa partner concentration 90 nM)
How it was run: as §1

[9] = test system: PPARg:RXRa 30nM:10nM, anti-RXR (NR concentration 30 nM, RXRa partner concentration 10 nM)
How it was run: as §1

[10] = test system: PPARg:RXRa 90nM:30nM, anti-RXR (NR concentration 90 nM, RXRa partner concentration 30 nM)
How it was run: as §1

[11] = test system: PPARg:RXRa DBDmut IVT, anti-RXR (DBD mutation: RXRa K156A/R161A, NR concentration 270 nM, RXRa partner concentration 90 nM)
How it was run: as §1

[12] = test system: PPARg:RXRa IVT, anti-PPARg (NR concentration 270 nM, RXRa partner concentration 90 nM)
How it was run: as §1

[13] = test system: PPARg DBDmut:RXRa IVT, anti-PPARg (DBD mutation: PPARg1 K132A/R137A, NR concentration 270 nM, RXRa partner concentration 90 nM)
How it was run: as §1

[14] = test system: PPARg DBDmut IVT, anti-PPARg (DBD mutation: PPARg1 K132A/R137A, NR concentration 270 nM)
How it was run: as §1

[15] = test system: PPARg homodimer (NR concentration 180 nM)
How it was run: as §1

[16] = test system: PXR:RXRa (NR concentration 270 nM, RXRa partner concentration 90 nM)
How it was run: as §1

[17] = test system: PXR homodimer (NR concentration 270 nM)
How it was run: as §1

[18] = test system: RARa:RXR (NR concentration 270 nM, RXRa partner concentration 90 nM)
How it was run: as §1

[19] = test system: RARa homodimer (NR concentration 270 nM)
How it was run: as §1

[20] = test system: RARb:RXRa (NR concentration 270 nM, RXRa partner concentration 90 nM)
How it was run: as §1

Sequence	PBM binding z-score [1]	PBM binding z-score [2]	PBM binding z-score [3]	PBM binding z-score [4]	PBM binding z-score [5]	PBM binding z-score [6]	PBM binding z-score [7]	PBM binding z-score [8]	PBM binding z-score [9]	PBM binding z-score [10]	PBM binding z-score [11]	PBM binding z-score [12]	PBM binding z-score [13]	PBM binding z-score [14]	PBM binding z-score [15]	PBM binding z-score [16]	PBM binding z-score [17]	PBM binding z-score [18]	PBM binding z-score [19]	PBM binding z-score [20]
CTCGAAGGGTCGGTTGAGGTGAGTATACGGATAA	2.14	0.689	-0.0739	0.752	-0.256	1.37	0.221	0.4	0.00814	0.0401	-0.575	0.478	-0.346	0.307	0.548	1.86	0.399	1.32	-0.148	1.88
CCTTACGGGTCACGAGGTTATAGCTCGACGAGCG	6.98	4.79	0.064	3.92	0.048	6.3	7.52	6.72	3.42	5.91	3.64	5.56	3.54	1.04	3.72	4.94	-0.0531	6.5	1.15	4.36
CCTCGTTGGTCAAGGTCACACACGCTATAGGTAC	4.27	4.25	2.8	3.8	1.08	4.07	2.47	3.17	0.974	2.24	1.3	2.58	1.08	-0.102	3.26	4.25	1.82	4.63	2.69	4.18
CGAACTAGGTCATTGACAGGAAAGTGAATAGTAA	4.94	2.6	0.115	2.01	-0.078	4.67	7.36	6.32	3.65	5.55	7.79	8.25	2.11	2.92	1.37	1.37	0.599	2.02	0.0841	3.59
CCTTACGGGTCACGAAGTTATAGCACGACGAGCG	6.04	3.71	-0.266	3.39	-0.139	5.75	6.25	5.64	2.5	4.43	3.76	4.76	0.631	-0.0727	1.89	3.31	-0.0842	3.86	0.765	4.51
CCTTGGAGGACAACAGGAGGTCAGAGCTGCCAGA	1.03	2.19	2.44	1.58	-0.284	2.26	0.731	0.64	0.153	0.077	1.07	1.27	-1.18	-0.193	1.41	1.97	0.462	2.33	0.276	2.83
